# Measured values reported in PubChem BioAssay.
# The source made the active and inactive calls.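 Rule for the calls: active = visually confirmed hit in the image check and inhibition above 20%; inconclusive = visually confirmed hit but inhibition not above 20%; inactive = no visual hit in the image check.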
# Assay: endothelial E-selectin expression blockers – imaging, HUVEC, immunofluorescence, MLSMR starter and 10KST1 sets, primary screen (AID 487);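 for inhibition: signal is fraction of cell area covered by stained E-selectin grains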;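 for nuclei count: 100% = median nuclei count of all wells on the same plate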
# Details: HUVEC TNFalpha-induced E-selectin immunofluorescence imaging, at 2 µM; inhibition: stronger effect = higher value; nuclei count: measured here: cell number, toxicity
Structure (SMILES),inhibition,nuclei count
O=C(O)c1cc(O)c2c(c1)C(=O)c1cccc(O)c1C2=O,-98.1% (inactive),128%
CCCCC(=O)Nc1c(O)c2ccccc2[nH]c1=O,-155% (inactive),137%
Cc1cc(C)n(CC(=O)n2c3c(c4ccccc42)CCCC3)n1,-92.5% (inactive),130%
CCC(NC(C)C)C(O)c1ccc(O)c(O)c1 (configuration not stated),-51.9% (inactive),117%
COc1ccc(C2CNC(=O)C2)cc1OC1CCCC1 (configuration not stated),-59.8% (inactive),124%
Cn1cnc2c1c(=O)[nH]c(=O)n2C,-30.6% (inactive),124%
N=c1nc(N2CCCCC2)cc(N)n1O,-58.5% (inactive),138%
CCCCCC(=O)N1CC2(C)CN(C(=O)CCCCC)CC(C)(C1)C2=O,-94.9% (inactive),101%
O=C(O)Cc1ccc(-c2ccccc2)cc1,-30.6% (inactive),123%
CCSc1nc(N)c(C#N)c(-c2ccccc2Cl)c1C#N,-29% (inactive),107%
O=C(OCC#CCSc1nnc(-c2ccccc2)o1)c1cccs1,-178% (inactive),132%
Nc1nc(F)nc2c1ncn2[C@@H]1O[C@H](CO)[C@@H](O)[C@@H]1O,5.4% (inactive),106%
Cc1nc2sccn2c(=O)c1CCN1CCC(=C(c2ccc(F)cc2)c2ccc(F)cc2)CC1,-80.7% (inactive),112%
OCCNC1=NCCN1,-4.8% (inactive),146%
CCC[C@@H]1C[C@@H](C(=O)N[C@H]([C@@H](C)O)[C@H]2O[C@H](SC)[C@H](O)[C@@H](O)C2O)N(C)C1 (some centres not stated),-57.7% (inactive),123%
CCOC(=O)C1=C[C@]2(CC)CCCN3CCc4c(n1c1ccccc41)[C@@H]32,-59.3% (inactive),130%
NS(=O)(=O)c1cc2c(cc1Cl)NC(CSCc1ccccc1)=NS2(=O)=O,-78.7% (inactive),116%
Nc1ccc(S(=O)(=O)Nc2ccccn2)cc1,-123% (inactive),131%
CC(=O)Oc1cccc2c1C(=O)c1c(OC(C)=O)cc(C(=O)O)cc1C2=O,-52.7% (inactive),124%
OCC(O)CN1CCN(c2ccccc2)CC1 (configuration not stated),-69.1% (inactive),122%

Structure (SMILES),inhibition,nuclei count
O=C(NC1(C(F)(F)F)C(=O)Nc2c1c(=O)[nH]c(=O)n2Cc1ccco1)C1CCCCC1 (configuration not stated),-64.3% (inactive),112%
CCN(CC)CC#CCOC(=O)C(O)(c1ccccc1)C1CCCCC1 (configuration not stated),4.9% (inactive),112%
CN1[C@@H](CC(=O)c2ccccc2)CCC[C@H]1C[C@H](O)c1ccccc1,-81.3% (inactive),120%
O=C(O)c1ccccc1Nc1cccc(C(F)(F)F)c1,-44.4% (inactive),131%
O=[N+]([O-])c1cccc2cn[nH]c12,-87% (inactive),116%
COc1cccc(-c2nnc3sc(C4CCCCC4)nn23)c1,-37.4% (inactive),130%
CNCCCC1c2ccccc2C=Cc2ccccc21,-90.5% (inactive),120%
CC(C)(C)NCC(O)COc1cccc2c1C[C@H](O)[C@H](O)C2 (some centres not stated),-100% (inactive),118%
CCOC(=O)CSC1=C(C#N)C(=O)NC(c2ccc(OC)c(OC)c2)S1 (configuration not stated),-41.1% (inactive),135%
COc1ccc2nc(S(=O)Cc3ncc(C)c(OC)c3C)[nH]c2c1 (configuration not stated),-24.2% (inactive),108%
Cc1cc(C)c(C#N)c(SCc2[nH]nc3c2C(c2ccccc2)C(C#N)=C(N)O3)n1 (configuration not stated),-6.9% (inactive),114%
O/N=C/c1ccc(OCC(O)COc2ccc(/C=N/O)cc2)cc1,-37.7% (inactive),114%
CC(C)(C)OC(=O)N1CC=C2C(C#N)=C(N)C(C#N)(C#N)[C@H](c3cccnc3)[C@H]2C1,28.8% (inactive),112%
Oc1c(I)cc(I)c2cccnc12,-79.9% (inactive),121%
CCCCOc1ccc(C(=O)CCN2CCCCC2)cc1,-91.6% (inactive),114%
CN(C)c1nc(OCCOC(=O)Nc2ccc(Cl)cc2Cl)nc(N(C)C)n1,-100% (inactive),122%
CCOC(=O)c1c(C)n(C)c2ccc(OC)c(NC(=O)CCN3CCSCC3)c12,-134% (inactive),114%
CC(C)(C)n1cnc2cc(NS(=O)(=O)c3ccc(Br)cc3)ccc21,-37% (inactive),108%
Cn1c([N+](=O)[O-])cnc1COC(N)=O,-73.8% (inactive),138%

# Assay: Primary imaging screen for DUSP6 inhibitors that restore phospho-Erk in transfected HeLa cells, chemical complementation (AID 609)
# Details: HeLa MKP-3 transfected, phospho-Erk imaging KS statistic; measured here: cell density z-score; at 10 µM; cells stimulated with TPA for 15 min
row,Structure (SMILES),z-score
1,O=C(O)c1cc(O)c2c(c1)C(=O)c1cccc(O)c1C2=O,0.571
2,CCCCC(=O)Nc1c(O)c2ccccc2[nH]c1=O,-1.21
3,Cc1cc(C)n(CC(=O)n2c3c(c4ccccc42)CCCC3)n1,-0.283
4,CCC(NC(C)C)C(O)c1ccc(O)c(O)c1 (configuration not stated),-1.1
5,COc1ccc(C2CNC(=O)C2)cc1OC1CCCC1 (configuration not stated),-1.08
6,Cn1cnc2c1c(=O)[nH]c(=O)n2C,-0.137
7,N=c1nc(N2CCCCC2)cc(N)n1O,-0.689
8,CCCCCC(=O)N1CC2(C)CN(C(=O)CCCCC)CC(C)(C1)C2=O,0.798
9,O=C(O)Cc1ccc(-c2ccccc2)cc1,1.25
10,CCSc1nc(N)c(C#N)c(-c2ccccc2Cl)c1C#N,-2.31
11,O=C(OCC#CCSc1nnc(-c2ccccc2)o1)c1cccs1,-0.348
12,Nc1nc(F)nc2c1ncn2[C@@H]1O[C@H](CO)[C@@H](O)[C@@H]1O,-1.32
13,Cc1nc2sccn2c(=O)c1CCN1CCC(=C(c2ccc(F)cc2)c2ccc(F)cc2)CC1,0.864
14,OCCNC1=NCCN1,-0.706
15,CCC[C@@H]1C[C@@H](C(=O)N[C@H]([C@@H](C)O)[C@H]2O[C@H](SC)[C@H](O)[C@@H](O)C2O)N(C)C1 (some centres not stated),-0.311
16,CCOC(=O)C1=C[C@]2(CC)CCCN3CCc4c(n1c1ccccc41)[C@@H]32,-0.259
17,NS(=O)(=O)c1cc2c(cc1Cl)NC(CSCc1ccccc1)=NS2(=O)=O,-0.00243
18,Nc1ccc(S(=O)(=O)Nc2ccccn2)cc1,-1.05
19,CC(=O)Oc1cccc2c1C(=O)c1c(OC(C)=O)cc(C(=O)O)cc1C2=O,-1.09
20,OCC(O)CN1CCN(c2ccccc2)CC1 (configuration not stated),0.00928

row,Structure (SMILES),z-score
1,O=C(NC1(C(F)(F)F)C(=O)Nc2c1c(=O)[nH]c(=O)n2Cc1ccco1)C1CCCCC1 (configuration not stated),-1.32
2,CCN(CC)CC#CCOC(=O)C(O)(c1ccccc1)C1CCCCC1 (configuration not stated),-0.442
3,CN1[C@@H](CC(=O)c2ccccc2)CCC[C@H]1C[C@H](O)c1ccccc1,-0.242
4,O=C(O)c1ccccc1Nc1cccc(C(F)(F)F)c1,0.0659
5,O=[N+]([O-])c1cccc2cn[nH]c12,2.27
6,COc1cccc(-c2nnc3sc(C4CCCCC4)nn23)c1,0.451
7,CNCCCC1c2ccccc2C=Cc2ccccc21,0.8
8,CC(C)(C)NCC(O)COc1cccc2c1C[C@H](O)[C@H](O)C2 (some centres not stated),0.108
9,CCOC(=O)CSC1=C(C#N)C(=O)NC(c2ccc(OC)c(OC)c2)S1 (configuration not stated),-1.42
10,COc1ccc2nc(S(=O)Cc3ncc(C)c(OC)c3C)[nH]c2c1 (configuration not stated),0.164
11,Cc1cc(C)c(C#N)c(SCc2[nH]nc3c2C(c2ccccc2)C(C#N)=C(N)O3)n1 (configuration not stated),0.152
12,O/N=C/c1ccc(OCC(O)COc2ccc(/C=N/O)cc2)cc1,0.736
13,CC(C)(C)OC(=O)N1CC=C2C(C#N)=C(N)C(C#N)(C#N)[C@H](c3cccnc3)[C@H]2C1,-1.09
14,Oc1c(I)cc(I)c2cccnc12,-0.0594
15,CCCCOc1ccc(C(=O)CCN2CCCCC2)cc1,0.144
16,CN(C)c1nc(OCCOC(=O)Nc2ccc(Cl)cc2Cl)nc(N(C)C)n1,0.138
17,CCOC(=O)c1c(C)n(C)c2ccc(OC)c(NC(=O)CCN3CCSCC3)c12,-2.21
18,CC(C)(C)n1cnc2cc(NS(=O)(=O)c3ccc(Br)cc3)ccc21,0.246
19,Cn1c([N+](=O)[O-])cnc1COC(N)=O,0.12
